Source: PubChem (National Center for Advancing Translational Sciences (NCATS))
Rows were chosen to be rich in hits. Some 7.9% of all compounds tested hit in one or more screens of this group.
SW480 rerep – DNA re-replication induction in SW480 cells; SW480 DNA re-replication, Hoechst DNA content imaging, 48 h; Potency, µM (doses to about 46.1 µM), for the others: at the top dose re-replication activation, actives largely listed as activators; 340,000 tested, 1.8% active; further: % of control where 0% means no effect; nearly all actives have a fitted effect of over 55% in size
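Per well, 250 cells were exposed to pinned compound for 48 hr. Nuclear DNA was visualised with Hoechst (40 min, 37 C) and total object intensity recorded by fluorescence scanning.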
HT1080 IDH1KD tx – toxicity to HT-1080 IDH1 knockdown cells (counter line); HT-1080 IDH1 knockdown viability, ATP luminescence, 48 h; Potency, µM (doses to about 46.1 µM), for the others: at the highest dose activity, negative = toxicity, hits mostly cytotoxic; 360,000 tested, 2% active; AID 686971;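 further: 0% = DMSO wells and -100% = cell-free medium wells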
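CellTiter-Glo luminescence after 48 h compound exposure at 37 degrees C of IDH1-knockdown HT-1080 cells in 5% FBS RPMI. %Activity scaled between DMSO wells and cell-free media wells, with curves fitted and assigned curve classes.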
MCF10A rereplic – inducers of DNA re-replication in MCF 10A breast cells; MCF 10A DNA re-replication, Hoechst nuclear intensity, 48 h; Potency, µM (top dose mostly 46.1 µM), inactives show at the top dose activity, positive = re-replication, hits mostly activators; 350,000 tested, 2.9% active; further: % of control where 0% means no effect; nearly all actives have a fitted effect of over 50% in size
KB-3-1 tox – kills parental KB-3-1 adenocarcinoma cells; 400,000 tested, 1.4% active; KB-3-1 viability, CellTiter-Glo ATP luminescence, 72 h; Potency, µM (top dose mostly 46.1 µM), most hits filed as cytotoxic; further: on the % scale 0 is the no-effect control and ±100 the full control effect; nearly all actives have a fitted effect of over 60% in size
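KB-3-1 cells, DMEM (no phenol red) + 10% FBS; compound by pin transfer, 72 h, 37 °C. Readout: CellTiter-Glo luminescence after 10 min. Data normalized, curve-fitted.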
HT1080NT lethal – kills 2HG-producing HT-1080-NT fibrosarcoma cells; HT-1080-NT fibrosarcoma viability, CellTiter-Glo ATP luminescence, 48 h; Potency, µM (series often up to 46.1 µM), for inactives: at the top dose activity, negative = less viability, usual class: cytotoxic; 360,000 tested, 1.6% active; AID 686970;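 further: NT is the 2HG producing partner of a matched IDH1 knockdown line; 0% = DMSO-treated cells and -100% = media-only wells without cells; nearly all actives have a fitted effect of over 55% in size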
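Luminescent CellTiter-Glo readout after 48 hours of compound exposure at 37 degrees C defined viability of HT-1080-NT cells. Activity was normalized to DMSO wells and cell-free media wells; concentration-response curves were fitted and assigned curve classes.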
KB-V1 cytotox – kills drug-selected multidrug resistant KB-V1 cells | KB-V1 MDR cells viability, CellTiter-Glo, 72 h | Potency, µM (series often up to 46.1 µM), usual class: cytotoxic | 400,000 tested, 3.4% active; further: on the % scale 0 is the no-effect control and ±100 the full control effect; nearly all actives have a fitted effect of over 60% in size
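KB-V1 cells (P-gp-expressing MDR subline of KB-3-1) in phenol-red-free DMEM with 10% FBS were exposed to library compounds over a concentration series for 72 h at 37 degrees C. Viability read by CellTiter-Glo luminescence; concentration-effect curves fitted after normalization.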
The depositor's hits bear a star; i = inactive; ? = inconclusive; / = not tested or not shown; [ ] = remark or other dose. The call rests on the fitted dose curve; in most records, active means well fitted curve in the direction sought with a large enough effect; inconclusive means small, poorly fitted or top-dose-only effect, or another doubt; inactive means no such curve, though single readings can be large; an effect the other way counts as inactive or inconclusive. Potency means the concentration at half of the fitted maximal effect.

SMILES	SW480 rerep	HT1080 IDH1KD tx	MCF10A rereplic	KB-3-1 tox	HT1080NT lethal	KB-V1 cytotox
COc1ccc(C(=O)N(Cc2ccccc2)Cc2cc3cc4c(cc3[nH]c2=O)OCCO4)cc1	?	-23.3%	?	8.91µM*	?	11.2µM*
O=C(CNC(=O)C1CCCCC1)NNC(=O)c1ccccc1Br	-5.3%	1.8%	-0.4%	i	0.3%	i
COc1cccc(C(=O)O[C@H]2[C@H](C)NS(=O)(=O)[C@H]3C[C@@H]4C=C[C@]23O4)c1	-5.3%	0.1%	-2.6%	i	-3.3%	i
CC(C)CNC1CS(=O)(=O)CC1O (stereo not given)	-14.1%	-1.7%	1.9%	i	4.5%	i
C=CCNc1cc(C(F)(F)F)nc(-c2ccccn2)n1	-1.9%	-0.2%	3.1%	i	8.1%	i
Cc1cccc(NC(=O)c2ccc([N+](=O)[O-])o2)n1	3.66µM*	?	?	i	?	?
Cc1noc(C)c1COc1ccccc1C(=O)N1CCN(S(=O)(=O)c2ccccc2F)CC1	1.6%	-8.7%	2.4%	i	-7.3%	?
CN(N=O)c1ccc(/C=C/c2ccnc3ccccc23)cc1	/	/	/	i	/	i
COc1ccc(-c2ccc(-c3noc(C4CCCCC4)n3)c(OC)n2)cc1	-60.3%	-0.2%	15.0%	i	-2.9%	16.4µM*
COc1cccc(C2=NOC(C(=O)NCc3ccccc3)C2)c1 (stereo not given)	?	?	1.64µM*	11.6µM*	?	?
CN(Cc1ccccc1)C(=O)c1[nH]cnc1C(=O)Nc1nccs1	-7.9%	7.1%	?	i	11.9%	i
CCOC(=O)c1ccc(N2C(=O)c3n[nH]c(C)c3C2c2ccc(OCC)cc2)cc1 (stereo not given)	/	/	/	23.1µM*	/	?
CCOC(=O)C1CCN(C(=O)c2ccccc2)C(CC)C1=O (stereo not given)	-5.1%	-1.5%	2.5%	i	-0.3%	20.6µM*
Cn1nnnc1Sc1ncnc2scc(-c3ccsc3)c12	?	/	16.4µM*	?	/	i
COc1ccc(C(=O)NC2CCCc3c2cnn3-c2cccc(C)c2C)o1 (stereo not given)	-4.5%	?	?	?	20.6µM*	?
O=C(NNc1nc(=O)c2cccnc2s1)c1ccccc1O	0.92µM*	?	-7.6%	?	-26.5%	i
Cc1cc(Br)cc(Br)c1OCC(=O)NNC(=O)CCC(=O)NCc1ccccc1	-5.1%	9.1%	1.2%	i	8.5%	i
O=C(c1ccc2c3c(cccc13)CC2)C1CCCN(Cc2ccncc2)C1 (stereo not given)	?	-6.1%	?	i	13µM*	?
O=C(NC1CCCCC1)c1cc(S(=O)(=O)N2CCOCC2)ccc1Cl	-6.9%	-8.2%	5.3%	i	2.0%	i
COc1cc2nc(N3CCCN(C)CC3)nc(NC3CCNCC3)c2cc1OC	/	12.1%	/	/	-3.8%	/
Cc1cc(N2C(=O)Cc3ccccc3C2=O)ccc1C(C)C	3.1%	19.6%	-1.6%	i	18.4%	i
CCC1=C[C@@H]2CN(C1)Cc1c([nH]c3ccccc13)[C@@](C(=O)OC)(c1cc3c(cc1OC)N(C)[C@H]1[C@@](O)(C(=O)OC)[C@H](OC(C)=O)[C@]4(CC)C=CCN5CC[C@]31[C@@H]54)C2	/	/	/	0.0291µM*	/	?
CCOC(=O)Cn1nnnc1CN(Cc1ccc(OC)cc1)Cc1cc2cc(C)ccc2[nH]c1=O	2.4%	2.0%	23.1µM*	i	8.6%	i
COc1ccc(Cn2c(SCc3ccc(C(=O)NC4CCCCC4)cc3)nc3ccncc32)cc1	/	/	/	i	/	i
Cc1ccccc1-c1cc2nc(NCCCN(C)C)n(C)c(=O)c2s1	/	?	/	i	?	i
COc1ccc(OC)c(NC(=O)CSc2nnc(-c3cnccn3)n2C)c1	-2.5%	0.8%	-1.7%	i	3.8%	i
CCC1(OC(=O)CN(C)C)C(=O)OCc2c1cc1n(c2=O)Cc2cc3c(N)cccc3nc2-1 (stereo not given)	?	7.31µM*	17.7%	?	7.31µM*	2.91µM*
